This is an account of results in the supplement of paper PMC3414501.

Structures are written as SMILES. Where a name gives a salt, the structure may show the parent alone. Values without a mark were called inactive.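 How the source made its calls: active = HIS4 sensitivity z-score above 5 vs DMSO controls; inactive = score 5 or below.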

In this assay the test system is S. cerevisiae NKY1551 his4x/his4B, sporulating. Nature of the assay: HIS4 meiotic recombination assay sensitivity score (z-score vs DMSO controls); higher = stronger inhibition of sporulation/recombination, active = hit call of the paper. The procedure: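 NIH Clinical Collection compounds were added 1:100 from stock (about 100 µM final) to S. cerevisiae. Growth: average doubling time (AvgG) over 24 h of BY4741 (wild-type) or AD1-9 (drug-efflux-pump deficient) in rich media. HIS4: the his4x/his4B heteroallelic recombination reporter strain (SK1) was sporulated 5 h with compound at 30°C, then colony density was read on -his plates after 48 h. Sensitivity score = (compound − mean of 8 DMSO controls)/SD of DMSO controls. Hit cutoffs are >2 for growth and >5 for sporulation.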
For the molecule `CN1CCN(C2=Nc3ccccc3Oc3ccc(Cl)cc32)CC1` [Loxapine succinate] (stock concentration (mM, diluted 1:100): 11), the “HIS4 meiotic recombination assay sensitivity score” value was 7.41 (active).
Turning to `CC(=O)Nc1ccc(CC(=O)O)cc1` [Actarit] (stock concentration (mM, diluted 1:100): 10), the “HIS4 meiotic recombination assay sensitivity score” value was 0.62.
Consider `CCCCC(=O)N(Cc1ccc(-c2ccccc2-c2nnn[nH]2)cc1)[C@H](C(=O)O)C(C)C` [Valsartan] (stock concentration (mM, diluted 1:100): 10), for which the “HIS4 meiotic recombination assay sensitivity score” value is -0.5.
With `CC[C@H](C)C(=O)O[C@H]1CCC=C2C=C[C@H](C)[C@H](CC[C@@H]3C[C@@H](O)CC(=O)O3)[C@H]21` [Mevastatin] (stock concentration (mM, diluted 1:100): 10) the figure was 1.32; with `Cc1c(O)cccc1C(=O)N[C@@H](CSc1ccccc1)[C@H](O)CN1C[C@H]2CCCC[C@H]2C[C@H]1C(=O)NC(C)(C)C` [Nelfinavir mesylate] (stock concentration (mM, diluted 1:100): 8.6), 0.21.
For `CN1CCC(=C2c3ccccc3C=Cc3ccccc32)CC1` [Cyproheptadine hydrochloride] (stock concentration (mM, diluted 1:100): 10), the “HIS4 meiotic recombination assay sensitivity score” value was 6.95 (active).
Turning to `CCCCc1oc2ccccc2c1C(=O)c1cc(I)c(OCCN(CC)CC)c(I)c1` [Amiodarone hydrochloride] (stock concentration (mM, diluted 1:100): 9.5), the “HIS4 meiotic recombination assay sensitivity score” value is -0.63.
`COc1ccc2c3c1O[C@H]1C[C@@H](O)C=C[C@@]31CCN(C)C2` [Galanthamine] (stock concentration (mM, diluted 1:100): 8.8): the “HIS4 meiotic recombination assay sensitivity score” value was -0.9.
With `N[C@@H](C(=O)N[C@@H]1C(=O)N2C(C(=O)O)=C(Cl)CS[C@H]12)c1ccccc1` [Cefaclor] (stock concentration (mM, diluted 1:100): 10) the figure was 1.51; with `C#C[C@]1(O)CC[C@H]2[C@@H]3CCc4cc(O)ccc4[C@H]3CC[C@@]21C` [Ethynylestradiol] (stock concentration (mM, diluted 1:100): 10), -1.32.
For `COc1ccccc1OCC(O)CN1CCN(CC(=O)Nc2c(C)cccc2C)CC1` (stereo not given) [Ranolazine dihydrochloride] (stock concentration (mM, diluted 1:100): 8.6), the “HIS4 meiotic recombination assay sensitivity score” value was -1.05.
With `COCCCC/C(=N\OCCN)c1ccc(C(F)(F)F)cc1` [Fluvoxamine] (stock concentration (mM, diluted 1:100): 7.7) the figure was 8.08 (active).
With `CN1CCN(CCCN2c3ccccc3Sc3ccc(C(F)(F)F)cc32)CC1` [Trifluoperazine dihydrochloride] (stock concentration (mM, diluted 1:100): 10), the “HIS4 meiotic recombination assay sensitivity score” value was -2.62.
`Cc1c(C(=O)NN2CCCCC2)nn(-c2ccc(Cl)cc2Cl)c1-c1ccc(I)cc1` (stock concentration (mM, diluted 1:100): 10): the “HIS4 meiotic recombination assay sensitivity score” value is 1.13.
Take `COc1ccc(CC2c3cc(OC)c(OC)cc3CC[N+]2(C)CCC(=O)OCCCCCOC(=O)CC[N+]2(C)CCc3cc(OC)c(OC)cc3C2Cc2ccc(OC)c(OC)c2)cc1OC` (stereo not given) [Atracurium besylate] (stock concentration (mM, diluted 1:100): 10): the “HIS4 meiotic recombination assay sensitivity score” value was 0.87.
Turning to `Oc1ccc(C2CNCCc3c2cc(O)c(O)c3Cl)cc1` (stereo not given) [Fenoldopam mesylate] (stock concentration (mM, diluted 1:100): 7.7), the “HIS4 meiotic recombination assay sensitivity score” value is -0.24.
Take `O=C(O)/C=C/c1ccc(Cn2ccnc2)cc1` [Ozagrel hydrochloride] (stock concentration (mM, diluted 1:100): 8.6): the “HIS4 meiotic recombination assay sensitivity score” value was 0.54.
With `O=c1cnn([C@@H]2O[C@H](CO)[C@@H](O)[C@H]2O)c(=O)[nH]1` [6-Azauridine] (stock concentration (mM, diluted 1:100): 10) the figure was -1.27; with `C[C@]12C=CC(=O)C=C1CC[C@@H]1[C@@H]2[C@@H](O)C[C@@]2(C)[C@H]1CC[C@]2(O)C(=O)COC(=O)CCC(=O)O` (stock concentration (mM, diluted 1:100): 10), -0.86.
With `Cc1c(O)c(=O)ccn1C` [Deferiprone] (stock concentration (mM, diluted 1:100): 10) the figure was -0.12; with `Nc1nc(O)c2ncn(CCC(CO)CO)c2n1` [Penciclovir] (stock concentration (mM, diluted 1:100): 10), -0.35.
With `Cc1cc2c(s1)Nc1ccccc1N=C2N1CCN(C)CC1` [Olanzapine] (stock concentration (mM, diluted 1:100): 9.9) the figure was 1.61; with `COC(=O)C1=C(C)NC(C)=C(C(=O)OC)C1c1ccccc1[N+](=O)[O-]` [Nifedipine] (stock concentration (mM, diluted 1:100): 10.7), 1.3.
Turning to `C=C1/C(=C\C=C2/CCC[C@]3(C)[C@@H]([C@H](C)CCCC(C)(C)O)CC[C@@H]23)C[C@@H](O)C[C@@H]1O` [Calcitriol] (stock concentration (mM, diluted 1:100): 10), the “HIS4 meiotic recombination assay sensitivity score” value was 2.18.
For `COc1cc2c(cc1OC)C(=O)C(CC1CCN(Cc3ccccc3)CC1)C2` (stereo not given) [Donepezil] (stock concentration (mM, diluted 1:100): 9.1) the value was 0.42.
For `CCc1ccc(CCOc2ccc(CC3SC(=O)NC3=O)cc2)nc1` (stereo not given) [Pioglitazone hydrochloride] (stock concentration (mM, diluted 1:100): 9.1) the value was 0.36; for `Cc1nccn1CC1CCc2c(c3ccccc3n2C)C1=O` (stereo not given) [Ondansetron hcl] (stock concentration (mM, diluted 1:100): 8.9), -0.73; for `CC(CCCCC(=O)Nc1ccc(C(F)(F)F)cc1)NCCc1cnc[nH]1` (stereo not given) (stock concentration (mM, diluted 1:100): 10), -0.79.
Regarding `CN1C(=O)CC[C@H]1c1cccnc1` [Cotinine] (stock concentration (mM, diluted 1:100): 10), the “HIS4 meiotic recombination assay sensitivity score” value is -1.15.
For `CNCCCCOc1ccccc1Cc1ccccc1` [Bifemelane] (stock concentration (mM, diluted 1:100): 10) the value was 9.23 (active); for `Cc1nc(=O)c2cc(CN(C)c3ccc(C(=O)N[C@@H](CCC(=O)O)C(=O)O)s3)ccc2[nH]1` [Raltitrexed] (stock concentration (mM, diluted 1:100): 10), -0.01.
For `CC[C@@H]1C(=O)OC[C@@H]1Cc1cncn1C` [Pilocarpine hydrochloride] (stock concentration (mM, diluted 1:100): 10) the value was -0.54.
For `COc1cc2nc(N3CCN(C(=O)C4CCCO4)CC3)nc(N)c2cc1OC` (stereo not given) [Terazosin] (stock concentration (mM, diluted 1:100): 9.5), the “HIS4 meiotic recombination assay sensitivity score” value was 0.92.
Regarding `C/C=C1\[C@H]2C=C(C)C[C@]1(N)c1ccc(=O)[nH]c1C2` [Huperzine a] (stock concentration (mM, diluted 1:100): 10), the “HIS4 meiotic recombination assay sensitivity score” value was -0.7.
For the molecule `O=C1N(c2ccccc2)c2ccccc2C1(Cc1ccncc1)Cc1ccncc1` (stock concentration (mM, diluted 1:100): 10), the “HIS4 meiotic recombination assay sensitivity score” value is 0.8.
As for `O=C(O)C[C@H](O)C[C@H](O)/C=C/c1c(C2CC2)nc2ccccc2c1-c1ccc(F)cc1` [Livalo] (stock concentration (mM, diluted 1:100): 5), the “HIS4 meiotic recombination assay sensitivity score” value is -3.02.
For `Nc1nnc(-c2cccc(Cl)c2Cl)c(N)n1` [Lamotrigine] (stock concentration (mM, diluted 1:100): 10.3) the value was -1.72.
Regarding `CS(=O)(=O)c1ccc(C2=C(c3ccccc3)C(=O)OC2)cc1` [Rofecoxib] (stock concentration (mM, diluted 1:100): 10), the “HIS4 meiotic recombination assay sensitivity score” value is -1.67.
For `CN(C)CCN(Cc1ccccc1)c1ccccn1` [Tripelennamine hydrochloride] (stock concentration (mM, diluted 1:100): 10) the value was 8.14 (active); for `CC1(C)C[C@@H]1C(=O)N/C(=C\CCCCSC[C@H](N)C(=O)O)C(=O)O` [Cilastatin] (stock concentration (mM, diluted 1:100): 9.4), -0.68.
